# Measurements: ChEMBL document CHEMBL1961873, “Compounds: GSK PKIS; Assays: Nanosyn kinase panel” (2012)
# Where “and” joins values, the source holds several entries; their conditions need not be identical. Equal values may be shown once.
# Columns and labels:
# [1] = target: T1, Ephrin type-B receptor 2 (Homo sapiens) (UniProt P29323); settings: at 1 µM
# T1 sequence (whole entry): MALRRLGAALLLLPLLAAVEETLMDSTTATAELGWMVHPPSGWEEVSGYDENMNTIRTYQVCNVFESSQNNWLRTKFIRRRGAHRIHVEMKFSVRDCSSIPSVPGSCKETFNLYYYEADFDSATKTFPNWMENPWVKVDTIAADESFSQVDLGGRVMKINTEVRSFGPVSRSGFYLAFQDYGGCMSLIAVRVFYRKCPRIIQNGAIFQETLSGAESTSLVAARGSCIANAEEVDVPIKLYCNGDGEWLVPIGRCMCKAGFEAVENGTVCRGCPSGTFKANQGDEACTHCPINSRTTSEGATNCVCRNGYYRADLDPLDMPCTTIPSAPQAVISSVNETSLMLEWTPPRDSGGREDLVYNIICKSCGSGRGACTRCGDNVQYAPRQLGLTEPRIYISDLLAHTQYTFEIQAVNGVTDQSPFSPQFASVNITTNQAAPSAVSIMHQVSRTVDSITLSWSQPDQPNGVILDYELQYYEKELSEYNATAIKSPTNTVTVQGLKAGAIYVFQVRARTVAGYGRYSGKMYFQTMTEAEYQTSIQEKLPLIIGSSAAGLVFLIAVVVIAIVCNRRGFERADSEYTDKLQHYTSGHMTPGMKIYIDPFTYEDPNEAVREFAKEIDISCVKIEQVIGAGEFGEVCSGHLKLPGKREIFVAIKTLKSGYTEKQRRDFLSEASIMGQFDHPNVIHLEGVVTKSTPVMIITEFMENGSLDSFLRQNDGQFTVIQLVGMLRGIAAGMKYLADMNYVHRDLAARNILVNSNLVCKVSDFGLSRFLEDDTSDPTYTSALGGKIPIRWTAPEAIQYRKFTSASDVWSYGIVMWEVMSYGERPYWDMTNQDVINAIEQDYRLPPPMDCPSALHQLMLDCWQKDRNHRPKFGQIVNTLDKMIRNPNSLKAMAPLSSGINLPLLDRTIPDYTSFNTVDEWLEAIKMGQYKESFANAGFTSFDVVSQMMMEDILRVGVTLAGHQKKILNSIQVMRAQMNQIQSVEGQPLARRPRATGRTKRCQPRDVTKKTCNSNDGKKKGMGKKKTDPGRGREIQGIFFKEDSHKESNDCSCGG
# [2] = target: T2, Ephrin type-B receptor 3 (Homo sapiens) (UniProt P54753); settings: at 0.1 µM
# T2 sequence (whole entry): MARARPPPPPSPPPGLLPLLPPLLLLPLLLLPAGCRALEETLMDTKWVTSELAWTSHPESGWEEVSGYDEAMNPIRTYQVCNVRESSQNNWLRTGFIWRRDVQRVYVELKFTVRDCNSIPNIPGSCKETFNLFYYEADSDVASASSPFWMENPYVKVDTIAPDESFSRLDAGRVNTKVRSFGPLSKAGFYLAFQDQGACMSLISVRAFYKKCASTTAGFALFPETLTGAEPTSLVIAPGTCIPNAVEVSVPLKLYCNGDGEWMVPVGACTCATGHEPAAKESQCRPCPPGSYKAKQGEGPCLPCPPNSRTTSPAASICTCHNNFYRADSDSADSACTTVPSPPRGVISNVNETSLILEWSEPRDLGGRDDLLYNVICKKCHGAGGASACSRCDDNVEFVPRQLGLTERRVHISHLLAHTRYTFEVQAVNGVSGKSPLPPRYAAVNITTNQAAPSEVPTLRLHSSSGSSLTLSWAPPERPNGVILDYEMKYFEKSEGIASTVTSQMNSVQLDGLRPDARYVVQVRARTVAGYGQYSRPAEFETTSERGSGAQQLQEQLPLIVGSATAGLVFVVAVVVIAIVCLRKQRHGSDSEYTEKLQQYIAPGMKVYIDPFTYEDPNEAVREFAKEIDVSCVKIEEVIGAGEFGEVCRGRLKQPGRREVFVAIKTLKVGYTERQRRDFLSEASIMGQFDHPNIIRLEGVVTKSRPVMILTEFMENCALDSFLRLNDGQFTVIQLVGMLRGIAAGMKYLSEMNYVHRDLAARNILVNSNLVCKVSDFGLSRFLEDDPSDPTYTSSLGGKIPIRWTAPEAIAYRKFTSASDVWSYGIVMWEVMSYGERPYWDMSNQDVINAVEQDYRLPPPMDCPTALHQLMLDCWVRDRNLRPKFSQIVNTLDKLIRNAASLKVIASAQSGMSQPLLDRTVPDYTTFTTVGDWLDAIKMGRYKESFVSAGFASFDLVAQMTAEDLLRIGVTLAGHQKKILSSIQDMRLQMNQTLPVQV
# [3] = target: T2, Ephrin type-B receptor 3 (Homo sapiens); settings: at 1 µM
# [4] = target: T3, Ephrin type-B receptor 4 (Homo sapiens) (UniProt P54760); settings: at 0.1 µM
# T3 sequence (whole entry): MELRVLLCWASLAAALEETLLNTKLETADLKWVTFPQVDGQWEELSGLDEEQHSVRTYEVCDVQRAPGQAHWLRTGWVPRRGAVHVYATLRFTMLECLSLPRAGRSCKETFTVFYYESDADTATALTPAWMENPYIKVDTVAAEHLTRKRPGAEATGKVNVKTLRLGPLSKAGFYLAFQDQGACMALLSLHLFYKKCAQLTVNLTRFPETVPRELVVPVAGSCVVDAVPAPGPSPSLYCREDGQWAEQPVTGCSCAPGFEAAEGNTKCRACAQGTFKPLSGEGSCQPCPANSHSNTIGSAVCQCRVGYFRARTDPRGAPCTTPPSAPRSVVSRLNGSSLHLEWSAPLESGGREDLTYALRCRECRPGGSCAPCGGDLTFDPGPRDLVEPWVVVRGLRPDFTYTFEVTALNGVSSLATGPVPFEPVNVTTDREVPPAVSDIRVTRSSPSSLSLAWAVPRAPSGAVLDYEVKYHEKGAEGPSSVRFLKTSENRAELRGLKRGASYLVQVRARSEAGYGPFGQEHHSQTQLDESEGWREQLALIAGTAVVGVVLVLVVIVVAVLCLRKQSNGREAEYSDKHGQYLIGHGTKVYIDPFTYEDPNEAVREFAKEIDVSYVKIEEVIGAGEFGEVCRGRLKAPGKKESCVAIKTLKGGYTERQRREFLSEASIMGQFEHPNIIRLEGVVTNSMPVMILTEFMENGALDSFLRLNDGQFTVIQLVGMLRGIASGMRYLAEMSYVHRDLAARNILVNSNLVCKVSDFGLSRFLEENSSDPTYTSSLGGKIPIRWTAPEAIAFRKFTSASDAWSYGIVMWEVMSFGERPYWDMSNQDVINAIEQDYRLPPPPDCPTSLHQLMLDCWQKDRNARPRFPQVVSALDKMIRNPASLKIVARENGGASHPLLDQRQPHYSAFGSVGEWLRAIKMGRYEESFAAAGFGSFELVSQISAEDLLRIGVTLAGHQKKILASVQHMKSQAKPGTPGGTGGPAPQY
# [5] = target: T3, Ephrin type-B receptor 4 (Homo sapiens); settings: at 1 µM
# [6] = target: Receptor tyrosine-protein kinase erbB-2 (Homo sapiens) (UniProt P04626); settings: at 0.1 µM
# [7] = target: Receptor tyrosine-protein kinase erbB-2 (Homo sapiens) (UniProt P04626); settings: at 1 µM
# [8] = target: Receptor tyrosine-protein kinase erbB-4 (Homo sapiens) (UniProt Q15303); settings: at 0.1 µM
# Receptor tyrosine-protein kinase erbB-4 (Homo sapiens), sequence (Q15303 whole entry): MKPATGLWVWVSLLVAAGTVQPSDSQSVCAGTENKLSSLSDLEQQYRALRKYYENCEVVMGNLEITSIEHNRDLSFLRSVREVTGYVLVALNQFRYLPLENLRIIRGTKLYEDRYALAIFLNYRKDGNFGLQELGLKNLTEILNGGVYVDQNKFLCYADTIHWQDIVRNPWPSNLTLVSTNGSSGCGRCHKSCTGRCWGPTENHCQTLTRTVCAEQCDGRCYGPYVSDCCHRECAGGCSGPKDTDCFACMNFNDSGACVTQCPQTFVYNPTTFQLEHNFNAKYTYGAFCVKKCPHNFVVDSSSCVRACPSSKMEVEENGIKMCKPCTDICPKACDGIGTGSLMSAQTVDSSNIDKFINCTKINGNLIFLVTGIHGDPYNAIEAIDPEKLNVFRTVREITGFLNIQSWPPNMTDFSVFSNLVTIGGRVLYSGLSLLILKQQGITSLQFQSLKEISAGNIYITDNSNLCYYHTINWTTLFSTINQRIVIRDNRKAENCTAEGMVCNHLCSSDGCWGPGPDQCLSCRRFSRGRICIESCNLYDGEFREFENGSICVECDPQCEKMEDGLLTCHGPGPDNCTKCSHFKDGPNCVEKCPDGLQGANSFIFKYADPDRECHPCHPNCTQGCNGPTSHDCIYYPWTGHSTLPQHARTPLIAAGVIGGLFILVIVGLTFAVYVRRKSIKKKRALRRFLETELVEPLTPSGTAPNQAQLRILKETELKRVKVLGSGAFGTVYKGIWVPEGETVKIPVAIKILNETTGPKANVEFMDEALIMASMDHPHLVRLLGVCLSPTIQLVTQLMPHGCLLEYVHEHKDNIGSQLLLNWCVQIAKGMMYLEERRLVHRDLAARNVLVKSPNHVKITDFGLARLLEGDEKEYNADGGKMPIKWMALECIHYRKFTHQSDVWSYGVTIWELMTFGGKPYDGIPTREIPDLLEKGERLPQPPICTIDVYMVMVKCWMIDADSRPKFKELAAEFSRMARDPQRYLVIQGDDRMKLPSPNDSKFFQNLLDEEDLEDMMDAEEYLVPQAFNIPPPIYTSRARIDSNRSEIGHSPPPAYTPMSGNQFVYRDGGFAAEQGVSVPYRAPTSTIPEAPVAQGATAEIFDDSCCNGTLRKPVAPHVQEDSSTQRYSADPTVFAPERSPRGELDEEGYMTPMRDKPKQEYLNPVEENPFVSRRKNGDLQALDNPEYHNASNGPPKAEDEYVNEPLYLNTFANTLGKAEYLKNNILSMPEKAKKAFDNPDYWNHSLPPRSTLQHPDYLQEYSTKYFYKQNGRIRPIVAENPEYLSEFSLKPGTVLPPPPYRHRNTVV
# [9] = target: Receptor tyrosine-protein kinase erbB-4 (Homo sapiens) (UniProt Q15303); settings: at 1 µM
# [10] = target: Tyrosine-protein kinase Fer (Homo sapiens) (UniProt P16591); settings: at 0.1 µM
# Tyrosine-protein kinase Fer (Homo sapiens), sequence (P16591 whole entry, looked up): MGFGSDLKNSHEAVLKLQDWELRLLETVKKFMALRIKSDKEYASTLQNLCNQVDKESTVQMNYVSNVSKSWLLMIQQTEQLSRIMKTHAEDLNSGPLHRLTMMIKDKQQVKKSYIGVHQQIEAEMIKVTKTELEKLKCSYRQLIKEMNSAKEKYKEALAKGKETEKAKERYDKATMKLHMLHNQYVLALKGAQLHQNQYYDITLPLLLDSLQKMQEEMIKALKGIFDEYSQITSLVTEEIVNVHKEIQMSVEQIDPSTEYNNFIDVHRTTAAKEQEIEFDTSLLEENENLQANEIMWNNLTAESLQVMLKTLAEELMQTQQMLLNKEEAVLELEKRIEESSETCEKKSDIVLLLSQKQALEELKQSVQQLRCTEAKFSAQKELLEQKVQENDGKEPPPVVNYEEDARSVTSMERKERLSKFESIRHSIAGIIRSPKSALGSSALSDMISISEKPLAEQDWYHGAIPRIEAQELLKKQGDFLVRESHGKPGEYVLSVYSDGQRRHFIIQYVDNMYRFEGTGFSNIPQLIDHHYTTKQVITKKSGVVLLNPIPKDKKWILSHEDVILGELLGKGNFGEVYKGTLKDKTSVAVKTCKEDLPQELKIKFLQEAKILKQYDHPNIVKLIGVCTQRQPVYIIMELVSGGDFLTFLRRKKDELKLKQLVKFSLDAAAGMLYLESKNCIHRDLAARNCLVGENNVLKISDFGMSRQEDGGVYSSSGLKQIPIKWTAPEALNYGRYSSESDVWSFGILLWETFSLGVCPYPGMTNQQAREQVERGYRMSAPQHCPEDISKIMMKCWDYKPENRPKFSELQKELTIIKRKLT
# [11] = target: Tyrosine-protein kinase Fer (Homo sapiens) (UniProt P16591); settings: at 1 µM
# [12] = target: Tyrosine-protein kinase Fes/Fps (Homo sapiens) (UniProt P07332); settings: at 0.1 µM
# Tyrosine-protein kinase Fes/Fps (Homo sapiens), sequence (P07332 whole entry): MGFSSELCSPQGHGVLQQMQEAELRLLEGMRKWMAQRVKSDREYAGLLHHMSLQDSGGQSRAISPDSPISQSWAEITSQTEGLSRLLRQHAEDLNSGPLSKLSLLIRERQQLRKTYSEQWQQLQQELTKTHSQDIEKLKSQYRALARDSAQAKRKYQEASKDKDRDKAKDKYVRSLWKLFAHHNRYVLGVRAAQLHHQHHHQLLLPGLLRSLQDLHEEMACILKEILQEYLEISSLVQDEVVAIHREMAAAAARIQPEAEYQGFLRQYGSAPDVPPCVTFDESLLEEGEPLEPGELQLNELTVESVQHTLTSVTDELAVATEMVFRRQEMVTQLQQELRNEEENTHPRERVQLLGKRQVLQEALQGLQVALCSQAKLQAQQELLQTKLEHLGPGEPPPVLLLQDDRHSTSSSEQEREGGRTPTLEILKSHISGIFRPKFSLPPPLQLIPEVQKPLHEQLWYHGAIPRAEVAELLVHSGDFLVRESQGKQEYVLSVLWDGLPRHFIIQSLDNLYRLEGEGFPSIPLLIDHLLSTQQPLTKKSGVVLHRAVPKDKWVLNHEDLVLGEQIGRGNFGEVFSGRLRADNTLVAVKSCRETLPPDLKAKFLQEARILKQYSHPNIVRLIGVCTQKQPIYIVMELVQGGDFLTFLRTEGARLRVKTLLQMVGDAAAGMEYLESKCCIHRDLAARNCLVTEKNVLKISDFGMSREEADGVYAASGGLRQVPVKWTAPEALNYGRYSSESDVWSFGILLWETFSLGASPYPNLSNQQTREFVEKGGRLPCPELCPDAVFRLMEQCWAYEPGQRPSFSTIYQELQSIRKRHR
# [13] = target: Tyrosine-protein kinase Fes/Fps (Homo sapiens) (UniProt P07332); settings: at 1 µM
# [14] = target: Fibroblast growth factor receptor 1 (Homo sapiens) (UniProt P11362); settings: at 0.1 µM
# [15] = target: Fibroblast growth factor receptor 1 (Homo sapiens) (UniProt P11362); settings: at 1 µM
# [16] = target: Fibroblast growth factor receptor 2 (Homo sapiens) (UniProt P21802); settings: at 0.1 µM
# [17] = target: Fibroblast growth factor receptor 2 (Homo sapiens) (UniProt P21802); settings: at 1 µM
# [18] = target: Fibroblast growth factor receptor 3 (Homo sapiens) (UniProt P22607); settings: at 0.1 µM
# Fibroblast growth factor receptor 3 (Homo sapiens), sequence (P22607 23-806 limits assumed): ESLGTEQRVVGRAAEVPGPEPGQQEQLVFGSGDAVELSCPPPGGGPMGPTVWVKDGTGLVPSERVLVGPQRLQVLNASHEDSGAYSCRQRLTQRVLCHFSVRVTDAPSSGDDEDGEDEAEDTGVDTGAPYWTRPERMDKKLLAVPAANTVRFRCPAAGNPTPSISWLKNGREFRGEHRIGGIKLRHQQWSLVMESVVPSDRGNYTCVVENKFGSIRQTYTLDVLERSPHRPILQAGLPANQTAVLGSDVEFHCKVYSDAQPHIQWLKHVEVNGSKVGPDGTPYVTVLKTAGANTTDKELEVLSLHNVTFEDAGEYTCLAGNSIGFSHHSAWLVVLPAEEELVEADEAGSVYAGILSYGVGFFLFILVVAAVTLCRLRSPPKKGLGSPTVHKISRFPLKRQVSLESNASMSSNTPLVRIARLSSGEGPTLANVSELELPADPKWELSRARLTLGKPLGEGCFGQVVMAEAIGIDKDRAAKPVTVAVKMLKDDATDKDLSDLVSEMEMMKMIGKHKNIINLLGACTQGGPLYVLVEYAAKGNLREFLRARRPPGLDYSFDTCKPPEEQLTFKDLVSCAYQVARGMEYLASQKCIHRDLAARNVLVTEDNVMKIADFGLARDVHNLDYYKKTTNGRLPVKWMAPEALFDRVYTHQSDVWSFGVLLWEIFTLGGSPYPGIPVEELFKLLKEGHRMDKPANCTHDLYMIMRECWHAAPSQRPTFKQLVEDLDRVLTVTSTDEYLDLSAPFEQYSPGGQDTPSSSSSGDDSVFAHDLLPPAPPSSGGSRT
# [19] = target: Fibroblast growth factor receptor 3 (Homo sapiens) (UniProt P22607); settings: at 1 µM
# [20] = target: Fibroblast growth factor receptor 4 (Homo sapiens) (UniProt P22455); settings: at 0.1 µM;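 note: values are mean percent inhibition of FGFR4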
# Fibroblast growth factor receptor 4 (Homo sapiens), sequence (P22455 22-802 limits assumed): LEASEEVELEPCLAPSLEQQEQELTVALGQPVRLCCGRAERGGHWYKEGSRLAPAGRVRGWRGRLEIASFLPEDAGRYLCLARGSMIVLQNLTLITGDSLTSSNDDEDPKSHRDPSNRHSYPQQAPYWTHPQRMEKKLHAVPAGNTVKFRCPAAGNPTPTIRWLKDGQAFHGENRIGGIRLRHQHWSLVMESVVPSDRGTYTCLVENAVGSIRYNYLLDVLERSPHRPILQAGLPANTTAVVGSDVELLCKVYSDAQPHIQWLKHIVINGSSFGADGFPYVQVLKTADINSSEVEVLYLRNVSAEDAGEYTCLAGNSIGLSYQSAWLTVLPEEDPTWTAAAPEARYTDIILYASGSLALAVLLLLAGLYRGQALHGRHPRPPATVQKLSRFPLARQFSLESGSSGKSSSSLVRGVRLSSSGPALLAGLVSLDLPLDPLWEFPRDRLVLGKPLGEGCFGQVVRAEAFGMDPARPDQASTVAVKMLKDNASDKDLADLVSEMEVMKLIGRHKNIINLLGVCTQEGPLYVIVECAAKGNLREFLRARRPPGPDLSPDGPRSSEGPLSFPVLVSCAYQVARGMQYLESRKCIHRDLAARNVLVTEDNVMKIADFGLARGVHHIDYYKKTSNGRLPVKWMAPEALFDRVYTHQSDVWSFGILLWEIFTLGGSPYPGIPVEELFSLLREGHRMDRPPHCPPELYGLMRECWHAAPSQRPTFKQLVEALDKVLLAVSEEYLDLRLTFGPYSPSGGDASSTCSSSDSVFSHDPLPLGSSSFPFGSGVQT
SMILES,inhibition [1],inhibition [2],inhibition [3],inhibition [4],inhibition [5],inhibition [6],inhibition [7],inhibition [8] [%],inhibition [9],inhibition [10],inhibition [11],inhibition [12],inhibition [13],inhibition [14],inhibition [15],inhibition [16],inhibition [17],inhibition [18],inhibition [19],inhibition [20]
COc1ccc(-c2nn3ncccc3c2-c2ccnc(Nc3ccc(F)c(F)c3)n2)cc1,18.6%,4.77%,3.59%,1.49%,7.6%,4.95%,5.88%,27.1,71.3%,4.09%,7.64%,2.66%,2.57%,4.92%,0.84%,5.14%,7.4%,5.17%,7.65%,1.42%
CCS(=O)(=O)c1ccc(OC)c(Nc2ncc(-c3cccc(F)c3)o2)c1,45.9%,3.05%,6.76%,5.59%,31.7%,38.7%,5.62%,9.46,17.8%,2.32%,8.9%,4.72%,4.79%,12.7%,46.2%,40.5%,69.8%,52.9%,77.3%,5.31%
O=C(O[C@H]1CN[C@H](C#Cc2cc3ncnc(Nc4ccc5c(ccn5Cc5cc(F)ccc5F)c4)c3s2)C1)N1CCOCC1,4.17%,6.61%,5.15%,2.46%,3.04%,9.01%,40.9%,86.9,86.3%,1.31%,5.55%,3.3%,3.52%,-0.06%,2.23%,3.95%,4.22%,5.33%,3.1%,-1.92%
CCOc1ccc2c(-c3ccnc(Nc4cc(OC)cc(C(F)(F)F)c4)n3)cnn2n1,8.72%,2.9%,1.21%,2.17%,1.74%,2.32%,2.46%,4.82,4.44%,2.36%,8.05%,0.16%,0.05%,4.3%,-0.38%,-1.84%,3.9%,1.13%,2.09%,0.25%
COc1ccc2ncn(-c3cc(O[C@H](C)c4ccccc4C(F)(F)F)c(C(N)=O)s3)c2c1,1.95%,1.32%,0.52%,-1.21%,1.77%,-0.36%,-1.72%,1.06,3.12%,1.06%,3.58%,-0.21%,0.25%,1.11%,-0.51%,-2.58%,5.48%,0.12%,3.58%,0.21%
NS(=O)(=O)c1ccc(N/N=C2\C(=O)Nc3cccc(CCc4ccncc4)c32)cc1,5.15%,2.41%,2.85%,1.21%,0.87%,-0.81%,3.74%,4.66,8.01%,4.04%,5.66%,0.64%,-0.42%,5.09%,16.7%,7.6%,18.2%,6.3%,19.2%,4.76%
Nc1nccc(-c2c(-c3ccc(F)cc3)ncn2C2CCNCC2)n1,3.74% and 17%,-8.29% and 1.29%,-2.02% and 2.97%,-1.79% and 2.99%,1.69% and 3.45%,-4.63% and -1.31%,-2.23% and 2.46%,3.28,-6.69% and 9.1%,-1.84% and 2.2%,-1.75% and 3.19%,-3.81% and -0.12%,-3.68% and -0.18%,-5.66% and -0.16%,-4.83% and 1.62%,-3.3% and 0.04%,-3.58% and 1.03%,-3.25% and 3.33%,-1.53% and 2.36%,-0.08% and 3.95%
O=C(O[C@H]1CN[C@H](C#Cc2cc3ncnc(Nc4ccc5c(cnn5Cc5ccccc5)c4)c3s2)C1)N1CCOCC1,1.97%,-0.25%,2.72%,-1.51%,0.96%,6.21%,48.3%,107,104%,-0.71%,0.92%,-0.09%,-1.2%,-2.97%,-1.28%,-0.61%,-0.52%,0.4%,0.43%,0.54%
Fc1ccc(Nc2nccc(-c3c(-c4ccc(C(F)(F)F)cc4)nn4ncccc34)n2)cc1F,6.54%,4.44%,1.93%,2.27%,1.26%,-0.32%,-1.28%,9.22,10.4%,4.97%,4.28%,3.21%,3.35%,7.42%,4.6%,5.3%,6.72%,6.52%,4.25%,-0.65%
